Screening data as filed in PubChem BioAssay.
This is a sample that favours compounds with a hit; in the whole collection about 4.1% have one here.
Rv3671c protease: inhibitors of M. tuberculosis serine protease Rv3671c; inhibition, % at 5.96 µM; hit rate 0.048% among 320,000; AID 2606; in the data active = inhibition above about 38%;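 also: extracellular domain of Rv3671c used as enzyme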
BH1578 lux ind: inducers of Vibrio cholerae quorum light production without autoinducers | V. cholerae BH1578 lux reporter, luminescence, 6 h | activation, % at 18.7 µM | hit rate 0.16% among 350,000 | AID 588436; in the data active = activation mostly above about 9.7%, no sharp cut-off
FBA Mtb inh: inhibitors of M. tuberculosis fructose-bisphosphate aldolase; P9WQA3; purified M. tuberculosis FBA, fluorescence read-out; inhibition, % at 1 µM; hit rate 2.3% among 360,000; AID 588726
GDH-TPI counter-1: counter-screen for M. tuberculosis FBA inhibitors: GDH-TPI coupled enzymes; GDH-TPI coupled enzyme counterscreen, NADH absorbance; AID 588335; inhibition, % at 4.8 µM; hit rate 1.2% among 360,000; in the data active = inhibition above about 30%
RecA splice inh: inhibitors of M. tuberculosis RecA intein splicing. hit rate 0.75% among 290,000. cell-free RecA intein splicing, fluorescence. inhibition, % (no concentration beside the values). P9WHJ3; in the data active = inhibition above about 30%
Mtb UGM inh: Mtb UDP-galactopyranose mutase inhibition. purified UGM, fluorescence polarization probe displacement. inhibition, % at 10 µM. AID 504406. P9WIQ1. hit rate 0.06% among 320,000; in the data active = inhibition above about 10%, passing the limit was not always enough
Target sequence (P9WIQ1 whole entry, looked up): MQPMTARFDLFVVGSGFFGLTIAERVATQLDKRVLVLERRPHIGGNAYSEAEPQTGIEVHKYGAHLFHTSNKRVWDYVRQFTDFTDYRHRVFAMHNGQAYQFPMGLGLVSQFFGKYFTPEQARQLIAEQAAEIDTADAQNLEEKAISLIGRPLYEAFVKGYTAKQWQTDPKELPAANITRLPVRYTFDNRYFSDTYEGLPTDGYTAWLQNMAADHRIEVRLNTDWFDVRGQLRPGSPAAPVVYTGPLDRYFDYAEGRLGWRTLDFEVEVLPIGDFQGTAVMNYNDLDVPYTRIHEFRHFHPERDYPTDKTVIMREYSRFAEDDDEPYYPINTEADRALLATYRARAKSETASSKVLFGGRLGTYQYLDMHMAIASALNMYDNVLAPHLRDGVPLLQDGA
Mtb FBA inh conf: Mtb FBA inhibition, confirmed | purified M. tuberculosis FBA, fluorescence read-out | AID 651616 | hit rate 78% among 5,600 | shares compounds with FBA Mtb inh | inhibition, % at 1 µM
GDH-TPI counter-2: inhibits GDH-TPI coupling enzymes, flagging Mtb FBA hits | shares compounds with FBA Mtb inh | inhibition, % at 1 µM | GDH-TPI coupled enzyme counterscreen, fluorescence | hit rate 81% among 5,600; in the data active = inhibition above about 10%
GDH-TPI dose: inhibits GDH-TPI coupling enzymes in dose response. IC50, µM. hit rate 79% among 170. shares compounds with FBA Mtb inh. GDH-TPI coupled enzyme assay, fluorescence, artifact counterscreen; call rule not given here
A number is an active result; . = inactive; / = no result shown; + = active, no number. Rule as the data show it, unless noted: active = inhibition above about 27%; inactive = the rest.

SMILES	Rv3671c protease	BH1578 lux ind	FBA Mtb inh	GDH-TPI counter-1	RecA splice inh	Mtb UGM inh	Mtb FBA inh conf	GDH-TPI counter-2	others
C=CCN1CCN(C(CC(C)C)c2nnnn2CCOC)CC1 (stereo unspecified)	.	.	.	.	/	.	/	/
COCCN(Cc1ccccc1)C(=O)C1CCN(S(=O)(=O)c2ccc3c(c2)OCCO3)CC1	.	.	.	.	/	.	/	/
O=c1cc(-c2ccccc2)[nH]c2nc3ccccc3n12	.	.	51	.	.	.	+	+
Cc1ccc(-c2nc3ccc(C)cn3c2CC(=O)N(C)C)cc1	.	.	52	.	.	.	56	47
Cc1c(Br)c(=O)oc2c(Br)c(O)ccc12	.	.	36	.	.	.	43	28
CC1(C(=O)NS(=O)(=O)c2ccccc2Cl)CCN1C(=O)C1(c2ccc(Cl)cc2)CC1 (stereo unspecified)	/	.	.	.	/	/	/	/
CCOc1ccccc1N(C(=O)c1snc(C(N)=O)c1N)C(C(=O)NCc1ccccc1)c1ccc(O)cc1 (stereo unspecified)	/	.	.	.	.	/	/	/
O=c1c2ccccc2nc2c3ccccc3c(NCCO)nn12	.	.	33	.	.	.	+	+
Cc1ccc(C2N(C)C(=O)c3ccccc3N2C)cc1 (stereo unspecified)	/	.	51.8	.	.	.	+	+
O=C(Nc1ccc2oc(-c3cccc4ccccc34)nc2c1)c1ncn[nH]1	.	.	66	36	.	.	36	29
O=C(NCc1ccccc1)c1ccc(CN2CCOCC2)cc1	.	.	.	.	.	.	/	/
O=C1c2cccc3c([N+](=O)[O-])ccc(c23)C(=O)N1c1ccccn1	.	.	.	.	.	.	/	/
Cc1ccc(-c2nc3c(=O)n(C)c4ccccc4c3o2)cc1	.	.	35	.	.	.	.	.
Nc1cc2ccncc2c2ccccc12	.	.	102	.	.	.	+	+
O=C(Cn1ccc(C(F)(F)F)n1)N/N=C/c1ccc(N2CCOCC2)cc1	.	.	39	.	.	.	127	102
Cc1ccc2c(CN(C)Cc3ccc(Cl)cc3Cl)cc(=O)oc2c1	.	.	.	.	.	.	/	/
CC(=O)Nc1cc2nn(-c3ccccc3)nc2cc1C	.	.	89.7	.	.	.	199.8	159.4
CC(=O)Cc1nsc(NC(=O)c2ccccc2Cl)n1	.	.	.	.	.	.	/	/
Cc1coc2cc3oc(=O)c(CC(=O)N4C[C@H]5C[C@@H](C4)c4cccc(=O)n4C5)c(C)c3cc12	.	.	.	.	.	.	/	/
Cc1ccc(-c2c(C(=O)N/N=C/c3sccc3C)nnn2-c2nonc2N)cc1	.	.	.	.	.	.	/	/
COc1ccc(-c2csc(N3CCC(c4ccccc4)C3)n2)cc1 (stereo unspecified)	.	.	45	.	.	.	133	91
CCC1CCCCN1C(=O)COc1c(Br)cc(Br)c2cccnc12 (stereo unspecified)	.	.	.	.	.	.	/	/
COc1ccc(N2C(=O)c3ccccc3NC23CCCCC3)cc1	.	.	36.6	.	.	.	110.8	108.8
CCc1cc(=O)n2[nH]c(-c3ccccc3)c(-c3ccccc3)c2n1	.	.	34	.	.	.	150	111
COc1ccc(CSc2ccc(-c3nc4ccccn4c3NCc3ccccc3)cc2OC)cc1	.	.	34	.	.	.	31	28
SMILES	Rv3671c protease	BH1578 lux ind	FBA Mtb inh	GDH-TPI counter-1	RecA splice inh	Mtb UGM inh	Mtb FBA inh conf	GDH-TPI counter-2	others
Cn1cc(C(=O)N2CCN(C(=O)c3ccco3)CC2)c2c3ccccc3n(C)c2c1=O	.	.	37	.	.	.	.	.
CCc1ccc(OCC(=O)Nc2ccc(-c3cc4ccccc4oc3=O)c(OC)c2)cc1	.	.	37	.	.	.	64	46
Cc1cccc(C)c1NC(=O)CN1CCN(C(=O)c2cc(C3CC3)nn2-c2ccccc2)CC1	/	.	.	.	/	/	/	/
Cc1nc2c(cc1N)nc(C)n2Cc1ccccc1	.	.	99	.	.	.	.	.	GDH-TPI dose=1.2
Cc1cc(C)n2nc(-c3ccsc3-n3c(C)ccc3C)cc2n1	.	.	46	.	.	.	61	27
COC(=O)C1=CN(C2CC2)C=C(C(=O)OC)C1c1ccc(C(=O)OC)cc1	.	.	44	.	.	.	.	.
CCOC(=O)c1[nH]c2cc(OC)c(OC)cc2c1NC(=O)CN(C)C1CCCCC1	.	.	33	40	.	.	.	.
CCOc1ccc2[nH]c(=O)c(CN(Cc3ccco3)C(CC)c3nnnn3Cc3ccccc3)cc2c1 (stereo unspecified)	.	.	27	.	.	.	+	+
COc1cc(/C=N/NC(=O)C(Cc2c[nH]c3ccccc23)NC(=O)OCC(C)C)cc([N+](=O)[O-])c1OCc1ccccc1 (stereo unspecified)	.	.	.	.	.	.	/	/
CCOC(=O)COc1ccc2c3c(c(=O)oc2c1)CCCC3	.	.	32	.	.	.	+	182
CCn1c(SCC(=O)c2ccccc2)nc2sc3c(c2c1=O)CCN(C)C3	.	.	.	.	.	.	/	/
O=C(NCCOc1ccc(Cl)cc1)c1ccc2ccccc2n1	.	.	.	.	.	.	/	/
O=C(O)c1cc(-c2ccc(/C=N/Nc3ccc([N+](=O)[O-])cn3)o2)ccc1Cl	/	.	.	.	/	/	/	/
Cc1c(OCC(=O)N2CCN(c3ccccc3)CC2)ccc2c3c(c(=O)oc12)CCCC3	.	.	.	.	.	.	/	/
CS(=O)(=O)Nc1ccc(C2=NN(C(=O)c3ccco3)C(c3ccc(F)cc3)C2)cc1 (stereo unspecified)	.	.	74	.	.	.	62	48
COc1ccc(-c2nc3ccccn3c2NC2CCCCC2)cc1SC1CCCCC1	.	.	44	.	.	.	132	115
Oc1ccc(/C=N/n2cc(-c3ccccc3)[nH]c2=S)cc1	.	.	42	.	.	.	137	117
COCCCn1c(C(=O)N2CC(C)OC(C)C2)cc2c(=O)n3cccc(C)c3nc21 (stereo unspecified)	.	.	73.7	.	.	.	+	+
CCOCc1cc(C)[nH]c(=O)c1C#N	.	.	68	.	.	.	175	148
COc1cc(/C=C2\C(C)=C(C#N)c3nc(N)c(C#N)c(C)c32)ccc1OCC(=O)O	.	.	.	.	.	.	/	/
COc1ccc(-c2coc3cc(OC)ccc3c2=O)cc1	/	.	.	.	/	/	/	/
COc1ccc(-c2nc3nc(N)nn3cc2C)cc1F	.	.	28	.	.	.	82	70
CCOc1ccc(S(=O)(=O)NCCC(=O)N2CCCC(C)C2)cc1 (stereo unspecified)	.	.	.	.	.	.	/	/
c1cc(CNCCNCc2ccncc2)ccn1	/	.	.	.	/	/	/	/
O=C(O)/C(=C\c1ccc(Cl)cc1)c1ccc(S(=O)(=O)N2CCCC2)s1	.	.	.	.	/	.	/	/
COc1cccc(C(=O)Nc2ccc(-c3nnc(-c4ccco4)o3)cc2)c1	.	.	.	.	.	.	/	/
CCOC(=O)c1nc(N)c(C(=O)OCC)[nH]1	.	.	59.3	.	.	.	197.8	165.7
CCOc1cc(C(=S)N2CCOCC2)ccc1OC(=O)c1cc(OC)c(OC)c(OC)c1	.	.	.	.	.	.	/	/
